PubChem BioAssay (NCATS)
Several values for one entry are separate records, joined by “and”; a condition that tells them apart may be missing. Equal values may be shown once. Results filed as inconclusive are left out. Activity calls are given as the source filed them. Unless noted, calls follow the shape of the dose curve; as a rule, active = well fitted curve in the direction sought with a large enough effect; inconclusive = small, poorly fitted or top-dose-only effect, or another doubt; inactive = no such curve, though single readings can be large; an effect the other way counts as inactive or inconclusive.

Assays:
[1] = target: Cellular tumor antigen p53 (Homo sapiens) (UniProt P04637); assay: Primary qHTS for small molecule compounds that upregulate eGFP-tagged delta133p53alpha (in N-terminal) cells. (AID 2060322); conditions: NCI-H358 eGFP-delta133p53alpha fluorescence, 24 h; activation: active compounds read high;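 also: series mostly up to about 56 µM; 0% = DMSO vehicle and 100% = reference activator; nearly all actives have a fitted effect of over 75% in size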
In short: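 NCI-H358 cells pre-induced 24 h with 10 ng/ml doxycycline to express N-terminal eGFP-delta133p53alpha, then dosed 24 h at 37C without doxycycline; fixed, Hoechst-stained, GFP intensity by laser scanning cytometry, normalized to DMSO (0%) and 57.5 uM 5-azacytidine (100%).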

[2] = target: Cellular tumor antigen p53 (Homo sapiens) (UniProt P04637); assay: Primary qHTS for small molecule compounds that upregulate eGFP-tagged delta133p53alpha (in C-terminal) cells. (AID 2060324);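 also: 0% = DMSO wells and 100% = 57.5 µM 5-azacytidine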
In short: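 In this qHTS, GFP-tagged delta133p53alpha levels are measured in fixed NCI-H358 cells after 24 h compound exposure at 37 °C. The cells are pre-induced with 100 ng/ml doxycycline, and signal is normalized to DMSO-treated wells as 0%.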

[3] = target: Aldehyde dehydrogenase, mitochondrial (Homo sapiens) (UniProt P05091); assay: qHTS for Inhibitors of the Aldehyde Dehydrogenase Family (ALDH2) Validation screens (AID 2061302; active = well fitted inhibition curve with a large enough effect; title and protocol of this record describe different tests;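 also: plate controls were DMSO vehicle for no effect and maximal DPI positive control response for full effect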)
[4] = target: Retinaldehyde dehydrogenase 3 (Homo sapiens) (UniProt P47895); assay: qHTS for Inhibitors of the Aldehyde Dehydrogenase Family (ALDH1A3) Validation screen (AID 2061312); also: % is scaled to controls: 0 for no effect and ±100 for the full control effect; nearly all actives have a fitted effect of over 45% in size

Sequence of Cellular tumor antigen p53 (Homo sapiens) (P04637 whole entry, looked up): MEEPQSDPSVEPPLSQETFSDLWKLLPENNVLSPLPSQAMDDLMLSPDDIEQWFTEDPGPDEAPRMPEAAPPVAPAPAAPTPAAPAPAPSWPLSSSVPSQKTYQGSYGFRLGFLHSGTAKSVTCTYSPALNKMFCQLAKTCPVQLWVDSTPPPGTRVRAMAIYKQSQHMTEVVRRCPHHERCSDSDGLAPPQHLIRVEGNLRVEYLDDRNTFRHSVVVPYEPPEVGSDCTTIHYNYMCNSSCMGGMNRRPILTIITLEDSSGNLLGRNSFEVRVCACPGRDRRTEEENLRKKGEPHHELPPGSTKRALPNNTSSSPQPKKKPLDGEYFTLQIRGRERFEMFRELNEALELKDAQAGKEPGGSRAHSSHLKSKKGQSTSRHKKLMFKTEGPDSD

CC(=O)OCC1=C(C(=O)O)N2C(=O)[C@@H](NC(=O)Cc3cccs3)[C@H]2SC1
inactive: activation [1] 27.7% and 1.09% | Potency [2] | Potency [3] | Potency [4]

CNc1ncnc2c1ncn2[C@@H]1O[C@H](CO)[C@@H](O)[C@H]1O
inactive: activation [1] 5.48% | Potency [2] | Potency [3] | Potency [4]

COC1(C2=NCCN2)COc2ccccc2O1 (stereo not drawn)
inactive: activation [1] -0.599% | Potency [2] | Potency [3] | Potency [4]

CC(C)[N+](C)(CCOC(=O)C1c2ccccc2Oc2ccccc21)C(C)C
inactive: activation [1] 18.6% and -22.6% | Potency [2] | Potency [3] | Potency [4]

CN1C2CCCC1CC(NC(=O)c1nn(C)c3ccccc13)C2 (stereo not drawn)
inactive: activation [1] -4.74% | Potency [2] | Potency [3] | Potency [4]

CN/C(=C\[N+](=O)[O-])NCCSCc1ccc(CN(C)C)o1
inactive: activation [1] 7.34% and -15.3% | Potency [2] | Potency [3] | Potency [4]

CNC(=O)[C@H]1O[C@@H](n2cnc3c(NCc4ccc(N)cc4)ncnc32)[C@H](O)[C@@H]1O
inactive: activation [1] -32.5% | Potency [2] | Potency [3] | Potency [4]

O=C(O)c1ccccc1Nc1ccccc1
inactive: activation [1] -8.85% | Potency [2] | Potency [3] | Potency [4]

COc1cc(C(O)C(=O)O)ccc1O (stereo not drawn)
inactive: activation [1] -11.9% | Potency [2] | Potency [3] | Potency [4]

CC(C)Cn1c(=O)n(C)c(=O)c2[nH]cnc21
inactive: activation [1] -30.3% | Potency [2] | Potency [3] | Potency [4]

c1ccc(C2CN3CCSC3=N2)cc1 (stereo not drawn)
inactive: activation [1] 27% | Potency [2] | Potency [3] | Potency [4]

OC[C@H]1O[C@@H](n2cnc3c(NC4CCCC4)ncnc32)[C@H](O)[C@@H]1O
inactive: activation [1] -30.9% | Potency [2] | Potency [3] | Potency [4]

CCN(CC)CCOC(=O)c1ccc(N)cc1
inactive: activation [1] -14.2% and -16.3% | Potency [2] | Potency [3] | Potency [4]

CC[N+](C)(C)c1cccc(O)c1
inactive: activation [1] 3.57% | Potency [2] | Potency [3] | Potency [4]

CCOC(=O)C1=C[C@]2(CC)CCCN3CCc4c(n1c1ccccc41)[C@@H]32
inactive: activation [1] 20.9% and -18.2% | Potency [2] | Potency [3] | Potency [4]

Cn1c(=O)c2c(nc(/C=C/c3cccc(Cl)c3)n2C)n(C)c1=O
inactive: activation [1] -0.199% | Potency [2] | Potency [3] | Potency [4]

OC[C@H]1NC[C@@H](O)[C@@H]1O
inactive: activation [1] 4.88% | Potency [2] | Potency [3] | Potency [4]

COc1cc2nc(N3CCN(C(=O)C4COc5ccccc5O4)CC3)nc(N)c2cc1OC (stereo not drawn)
inactive: activation [1] 6.69% and -16.6% and -33.1% | Potency [2] | Potency [3] | Potency [4]

COc1cc(CNC(=O)CCCCCCC(C)C)ccc1O
inactive: activation [1] 0.736% | Potency [2] | Potency [3] | Potency [4]

CCN(CC)CCCN(c1ccccc1)C1Cc2ccccc2C1
inactive: activation [1] -2.82% and -37.7% | Potency [2] | Potency [3] | Potency [4]

COc1cc(Cc2cnc(N)nc2N)cc(OC)c1OC
inactive: activation [1] -5.08% and -24.5% | Potency [2] | Potency [3] | Potency [4]

C#C[C@]1(O)CC[C@H]2[C@@H]3CCC4=Cc5oncc5CC4(C)[C@H]3CCC21C (stereo partly drawn)
inactive: activation [1] -35.6% | Potency [2] | Potency [3] | Potency [4]

CN1C2CCC1CC(OC(c1ccccc1)c1ccccc1)C2 (stereo not drawn)
inactive: activation [1] -19.6% | Potency [2] | Potency [3] | Potency [4]

O=C(Nc1ccccc1)c1cc([N+](=O)[O-])ccc1Cl
inactive: activation [1] 24.9% | Potency [2] | Potency [3] | Potency [4]

O=C(c1ccc(OCCCc2cnc[nH]2)cc1)C1CC1
inactive: activation [1] 6.88% | Potency [2] | Potency [3] | Potency [4]

CN1C2CCC1CC(OC(=O)c1c[nH]c3ccccc13)C2 (stereo not drawn)
inactive: activation [1] -37.1% | Potency [2] | Potency [3] | Potency [4]

CN1C2CC(OC(=O)[C@H](CO)c3ccccc3)CC1C1OC12 (stereo partly drawn)
inactive: activation [1] -3.28% | Potency [2] | Potency [3] | Potency [4]
